Hits are enriched below; roughly 19% of the tested compounds scored in any of these assays.
HT1080 IDH1KD tx = HT-1080 IDH1 knockdown cell toxicity (counter line); HT-1080 IDH1 knockdown viability, ATP luminescence, 48 h; Potency, µM (top dose mostly 46.1 µM), for the others: at the highest dose activity, negative = toxicity, usual class: cytotoxic; hit rate 2% among 360,000;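 also: potency is read from the fitted curve at half-maximal effect; 0% = DMSO wells and -100% = cell-free medium wells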
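Luminescent ATP read-out (CellTiter-Glo, 10 min at room temperature) after 48 h compound exposure at 37 °C gave viability of IDH1-knockdown HT-1080 cells. Activity was normalised to DMSO and cell-free wells, then fitted as concentration-response curves.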
IL1B secr inh = inflammasome signaling inhibition, IL-1 beta readout; hit rate 4.7% among 360,000; THP-1 LPS/ATP IL-1B secretion, AlphaLISA, 16 h; stronger effect = lower value; activity change, % at 57.5 µM; AID 743279; in the data active = activity change below about -50%; inconclusive = mostly about -30% to -49%
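Secreted IL-1B measured by AlphaLISA bead assay after 16 h compound exposure of THP-1 cells; compounds (final up to 57.5 uM) added 1 h before LPS (250 ng/mL) and ATP (1.25 mM) stimulation; lower signal means less secretion.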
HT1080-NT tox = kills 2HG-producing HT-1080-NT fibrosarcoma cells | Potency, µM (titrated, usually from 46.1 µM), for inactives: top-dose activity, negative = less viability, usual class: cytotoxic | HT-1080-NT fibrosarcoma viability, CellTiter-Glo ATP luminescence, 48 h | hit rate 1.6% among 360,000;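 also: NT is the 2HG producing partner of a matched IDH1 knockdown line; potency is read from the fitted curve at half-maximal effect; 0% = DMSO-treated cells and -100% = media-only wells without cells; nearly all actives have a fitted effect of over 55% in size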
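Viability by CellTiter-Glo luminescence after 48 h compound exposure at 37C of HT-1080-NT cells (750/well, RPMI, 5% FBS). % activity scaled between DMSO wells and medium-only wells, then curve-fitted and categorized by curve class.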
DT40 TDP1 no CPT = qHTS for Inhibitors of human tyrosyl-DNA phosphodiesterase 1 (TDP1): qHTS in cells in absence of CPT; hit rate 15% among 420,000; AID 686978, 2013; Potency, µM (highest dose often 46.2 µM), for the others: at the top dose activity change, negative = growth inhibition, actives largely listed as inhibitors; DT40 Tdp1-/- hTDP1 cells, no CPT, ATP luminescence, 48 h; also: potency is read from the fitted curve at half-maximal effect; nearly all actives have a fitted effect of over 55% in size
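Chicken DT40 Tdp1-/- cells stably complemented with human TDP1 were seeded at 400 cells/well with DMSO in place of 20 nM camptothecin. After compound pinning, cells grew at least 48 hr at 37 °C; viability read by CellTiter-Glo luminescence.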
TDP1 cell CPT = growth inhibition of DT40 Tdp1-/-;hTDP1 cells with camptothecin (screen for TDP1 inhibitors); chicken DT40 Tdp1-/-;hTDP1 cells + 20 nM CPT, ATP luminescence, 48 h; Potency, µM (top dose mostly 46.2 µM), without a hit: at the highest dose activity change, negative = growth inhibition, most hits filed as inhibitors; hit rate 12% among 420,000; AID 686979; also: potency is read from the fitted curve at half-maximal effect; nearly all actives have a fitted effect of over 55% in size
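Chicken DT40 Tdp1-/- cells complemented with human TDP1, 400 cells/well, exposed to compounds plus 20 nM camptothecin for at least 48 h at 37 C; viability read as ATP content by CellTiter-Glo luminescence.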
The depositor's hits bear a star; i = inactive; ? = inconclusive; nt = no result given; [ ] = remark or other dose. Unless noted, calls follow the shape of the dose curve; as a rule, active = well fitted curve in the direction sought with a large enough effect; inconclusive = small, poorly fitted or top-dose-only effect, or another doubt; inactive = no such curve, though single readings can be large; an effect the other way counts as inactive or inconclusive. Unless noted, % is scaled to controls: 0 for no effect and ±100 for the full control effect.

SMILES	HT1080 IDH1KD tx	IL1B secr inh	HT1080-NT tox	DT40 TDP1 no CPT	TDP1 cell CPT
N#Cc1ccsc1NC(=O)C1CCN(S(=O)(=O)c2cccs2)CC1	-13%	-17	-21%	-19%	1%
CCN1CCN(Cc2nc3cc(NC(=O)c4ccccc4[N+](=O)[O-])ccc3n2CC)CC1	nt	nt	nt	-8%	-13%
Cc1ccc(NC(=S)NC2CC3CCCC(C2)N3Cc2cccs2)cc1 (stereo not drawn)	?	-74*	?	18µM*	?
CN1CCN(CP(=O)(N2CCOCC2)N2CCOCC2)CC1	8%	9	16%	-1%	-6%
CCCCOC(=O)Nc1ccc(C)c(Cl)c1	-9%	-2	-8%	?	?
N#Cc1c(N2CCCC2)nc(N)c2c(N)nc(N3CCCC3)cc12	-26%	?	-20%	18µM*	?
CCCC(C)NC(=S)NC(=O)c1cc(S(=O)(=O)N2CCOCC2)ccc1C (stereo not drawn)	1%	-2	1%	13µM*	21µM*
Cc1cc(C)n(CC(=O)Nc2ccc(N3CCOCC3)c(Cl)c2)c(=O)c1C#N	-8%	19	-9%	11%	2%
CCOC(=O)C1(Cc2ccc(OC)cc2)CCN(C(=O)c2cncs2)CC1	0%	0	-6%	?	-13%
CCSc1nnc(NC(=O)[C@@H](NC(=O)c2ccc(C(C)(C)C)cc2)C(C)C)s1	-21%	27	-21%	21µM*	26µM*
CCN(Cc1ccccc1)C(c1ccc(C(F)(F)F)cc1)c1nnnn1C(C)(C)C (stereo not drawn)	-1%	-1	-2%	21µM*	?
Cc1ccc(S(=O)(=O)N2CCCCC2)cc1C(=O)Nc1ccc(N2CCOCC2)cc1	?	6	-11%	13µM*	?
CN(c1ccccc1)S(=O)(=O)c1ccc(NC(=O)C2CC2)cc1	8%	1	4%	-16%	0%
Cc1ccc2nc(-c3ccc(NC(=O)C(C)Sc4nncs4)cc3)sc2c1 (stereo not drawn)	-17%	-20	?	9.2µM*	?
Cc1ccc(C(NC(=O)N2CCOCC2)=C(Cl)Cl)cc1F	14µM*	-101*	?	16µM*	6.5µM*
O=C(OCC(=O)N(CCc1ccccc1)Cc1ccccc1)c1ccccc1NCCO	-16%	12	-20%	?	?
COc1ccc(NC(=O)C(NC(=O)/C=C\c2ccc3c(c2)OCO3)c2ccc(C)cc2)cc1 (stereo not drawn)	nt	nt	nt	-21%	-9%
O=[N+]([O-])c1cc(/C=N/N2CCOCC2)cs1	?	-13	20%	-5%	12%
N#Cc1nc(-c2ccc(COc3ccccc3)o2)oc1N1CCCCC1	nt	nt	nt	23µM*	?
COc1ccc(C(O)c2nc(-c3ccc(N(C)C)cc3)cs2)cc1 (stereo not drawn)	-26%	-7	?	18µM*	?
CN(C(=O)c1cccc(NC(=O)C2CCCN(C(=O)OC(C)(C)C)C2)c1)C1CCC1 (stereo not drawn)	-4%	?	-5%	16µM*	21µM*
N#CCc1ccc(Oc2ncccn2)cc1	15%	8	1%	?	?
Cc1ccc(C(=O)CNc2cccc([N+](=O)[O-])c2)cc1	4%	-10	0%	-11%	1%
CC1CCN(c2cc(N)c(Cl)cc2[N+](=O)[O-])CC1	-15%	-78*	-5%	-22%	-3%
CC(=O)c1cccc(NC(=O)N2CCCc3ccccc32)c1	1%	14	-5%	-9%	1%
SMILES	HT1080 IDH1KD tx	IL1B secr inh	HT1080-NT tox	DT40 TDP1 no CPT	TDP1 cell CPT
Cc1cc(C)n(-c2nc(SCC(=O)Nc3nccs3)c3c4c(sc3n2)COC(C)(C)C4)n1	10%[9.24 µM]	0	-9%	23µM*	?
COc1cc(Br)c(CC(=O)NO)cc1OC	9%	nt	1%	-29%	-3%
CC(C)(C)NC(=O)COC(=O)c1ccc2c(c1)C(=O)N(Cc1ccco1)C2=O	10%	14	11%	-12%	25%
O=C(NCCCN1CCN(c2ccc(F)cc2)CC1)Nc1ccccc1Cl	nt	nt	nt	?	21µM*
Cc1ccc(-c2nn3c(C)nnc3s2)cc1NCc1c(F)cccc1Cl	?	-21	?	18µM*	18µM*
Cc1ccc(S(=O)(=O)N2C[C@H]3[C@H]4C(=O)N(c5ccccc5)C(=O)[C@H]4C[C@H](OC(=O)NC4CCCC4)[C@@]3(O)C2)cc1	9%	17	-1%	-18%	0%
CCn1c(C)cc(/C=C2/SC(=S)N(CC(=O)O)C2=O)c1C	20%	-6	15%	-1%	5%
O=C1NC[C@H](Cc2ccc(O)cc2)N(C[C@@H]2CCCN2C[C@H](Cc2ccc(O)cc2)N2C[C@H](Cc3ccccc3)N(CC3CCCCC3)C(=O)C2=O)C1=O	-2%	0	6%	-18%	-13%
Cc1ccc(OCc2cc(C(=O)NCc3cnn(-c4cccc(F)c4)c3)no2)cn1	0%	13	17%	?	?
O=C(NCc1ccccc1Cl)C1CCN(S(=O)(=O)N2CCCCCC2)CC1	-13%	-3	2%	18µM*	?
CCNc1nc(NC(C)C)nc(-c2ccncc2)n1	11%	6	?	-8%	-21%
CCOc1ccc(NC(=S)N(CCc2c(C)[nH]c3ccccc23)Cc2ccco2)cc1	-25%	?	-24%	?	13µM*
Cc1nn(CCCC(=O)NCCc2ccccc2)c(=O)c2nn(-c3ccccc3)c(C)c12	-9%	?	-8%	11%	-2%
Cc1cccc(Cn2c(-c3ccc[nH]c3=O)nc3ccccc32)c1	-7%	-11	-5%	21µM*	?
NNc1nc(-c2ccccc2Cl)c2cc(Br)ccc2n1	-6%	15	-2%	5.2µM*	21µM*
COc1ccc(C(=O)C2CCCN(C3Cc4ccccc4C3)C2)c(OC)c1 (stereo not drawn)	?	0	?	10µM*	21µM*
O=[N+]([O-])c1ccccc1CCc1ccccc1[N+](=O)[O-]	0%	-5	-7%	-16%	-5%
CCCCC(=O)Nc1ccc(C(=O)N2CCC(C(=O)OCC)CC2)cc1	-1%	4	2%	0%	-5%

High-throughput results from PubChem.
